Assay [1] deals with Staphylococcus aureus. Particulars: Concentration 32 ug.mL-1;; ASSAY_TEST Inhibition of Bacterial Growth; detection method Absorption (OD600); MEDIA CAMHB; plate type 384well; NBS; CORNING #3640; time 18 hr.
The test system of assay [2] is Escherichia coli. Particulars: Concentration 32 ug.mL-1;; ASSAY_TEST Inhibition of Bacterial Growth; detection method Absorption (OD600); MEDIA CAMHB; plate type 384well; NBS; CORNING #3640; time 18 hr.

Measured potencies and affinities stand elsewhere.

For `COc1cccc(Sc2nc3ccccc3n3c(=O)n(CC(=O)Nc4ccccc4)nc23)c1`, the Inhibition (commonly the change of the read-out against control, counted positive when it falls) is listed as -1.75% in assay [1] and -6.94% in assay [2].

Regarding `CCCCc1ccc(NC(=O)Cn2c(=O)c3nnc(CCC)n3c3ccccc32)cc1`, the results for the Inhibition in assay [1] and in assay [2] were 2.94% and -1.42%, respectively.

As to `CCCCc1ccc(NC(=O)Cn2nc3c(SC4CCCCC4)nccn3c2=O)cc1`, the values for the Inhibition in assay [1] and in assay [2] were -1.79% and -6.08%, respectively.

In the case of `CC(=O)c1ccc(NC(=O)Cn2nc3c4cc(-c5ccc(Cl)cc5)nn4ccn3c2=O)cc1`, the Inhibition worked out at 8.4% in assay [1] and 0.52% in assay [2].

For the compound `Cc1cc(C)c(NC(=O)Cn2nc3ccc(SC(C)(C)C)nn3c2=O)c(C)c1`, the Inhibition in assay [1] is 11.62%; in assay [2], -0.74%.

With `Cc1nnc2ccc(S(=O)(=O)N(Cc3ccccc3)c3ccc(Cl)cc3)cn12`, the values for the Inhibition in assay [1] and in assay [2] were 1.7% and -13.98%, respectively.

Consider `Cc1ccc(Cl)cc1NC(=O)CSc1nc2ccccc2n2c(C)nnc12`, for which the Inhibition is -8.21% in assay [1] and -3.62% in assay [2].

Turning to `Cc1cccc(NC(=O)CSc2nnc3c4cc(-c5ccccc5)nn4ccn23)c1C`, the Inhibition in assay [1] was -15.85%; in assay [2], -6.36%.

For `CCC(C)NC(=O)Cn1c(=O)c2nnc(C)n2c2ccccc21` (stereo not given), the Inhibition in assay [1] was 9.8%; in assay [2], -2.5%.

For `Cc1ccc(NC(=O)Cn2nc3c(N4CCOCC4)nccn3c2=O)cc1F`, the Inhibition in assay [1] turned out to be 9.97%; in assay [2] it was 2.81%.

With `CSc1cccc(NC(=O)Cn2nc3c(SCc4ccc(Cl)cc4)nccn3c2=O)c1`, the Inhibition in assay [1] is recorded as -9.65%; in assay [2] it was -9.35%.

Consider `O=C(Cn1nc2ccc(-c3ccccc3)nn2c1=O)Nc1ccc(Cl)c(C(F)(F)F)c1`, for which the values for the Inhibition in assay [1] and in assay [2] were 6.21% and -6.69%, respectively.

Regarding `CCC(Sc1nnc2c(=O)n(-c3cccc(OC)c3)ccn12)C(=O)Nc1cc(F)ccc1F` (stereo not given), the figures for the Inhibition in assay [1] and in assay [2] were 3.22% and -7.17%, respectively.

As to `Cc1ccccc1CSc1nnc2c(=O)n(-c3ccc(Br)cc3)ccn12`, the results for the Inhibition in assay [1] and in assay [2] were 1.11% and -8.83%, respectively.

Take `O=S(=O)(c1cccn2cnnc12)N(Cc1ccccc1F)c1ccc(F)c(F)c1`: the Inhibition in assay [1] is listed as -22.58%; in assay [2] it was 5.15%.

Regarding `COC(=O)c1sccc1NC(=O)Cn1nc2c(Oc3ccc(C)cc3)nc3ccccc3n2c1=O`, the Inhibition in assay [1] is listed as 6.43%; in assay [2], 0.18%.

With `Cc1nnc2c(SCC(=O)N3CCN(c4ccc(F)cc4)CC3)nc3ccccc3n12`, the figures for the Inhibition in assay [1] and in assay [2] were 9.13% and 7.96%, respectively.

In the case of `O=C(Cn1nc2c(Oc3ccc(Cl)cc3)nccn2c1=O)Nc1ccc2c(c1)OCO2`, the Inhibition is 6.57% in assay [1] and -7% in assay [2].

In the case of `Cc1cc(C)cc(Nc2nc(C)cc3nn(CC(=O)Nc4ccc(F)cc4F)c(=O)n23)c1`, the Inhibition is 11.96% in assay [1] and -0.48% in assay [2].

As for `COc1ccc(-c2cc3c4nnc(SCC(=O)Nc5cccc(Cl)c5C)n4ccn3n2)cc1`, the Inhibition in assay [1] was -7.92%; in assay [2] it was -11.64%.

Regarding `Cc1ccc(C)c(Cn2nc3ccc(-c4ccc(C)c(C)c4)nn3c2=O)c1`, the Inhibition in assay [1] is reported as 6.01%; in assay [2] it was -0.08%.

Take `CCCc1nnc2c(=O)n(CC(=O)Nc3ccc(Br)cc3F)c3ccccc3n12`: the figures for the Inhibition in assay [1] and in assay [2] were -16.77% and -13.67%, respectively.

On to `COc1ccc(NC(=O)CSc2nc3ccccc3n3c(C(C)C)nnc23)c(OC)c1`, for which the Inhibition in assay [1] is listed as 1.68%; in assay [2] it was -5.84%.

Turning to `Cc1c(Cl)cccc1-n1ccn2c(=O)n(Cc3ccc(F)cc3)nc2c1=O`, the Inhibition in assay [1] is given as 2.79%; in assay [2], -11.88%.

As for `O=C(Cn1nc2c3c4c(sc3ncn2c1=O)CCCC4)NCc1ccccc1Cl`, the Inhibition in assay [1] is given as -19.92%; in assay [2] it was 0.09%.

In the case of `C=Cc1ccc(CSc2nnc3c(=O)n(-c4ccc(F)cc4)ccn23)cc1`, the Inhibition in assay [1] is 18.57%; in assay [2] it was -2.33%.

Consider `CC(C)CCn1c(=O)c2sccc2n2c(=O)n(CC(=O)N3CCC(Cc4ccccc4)CC3)nc12`, for which the Inhibition is recorded as -19.02% in assay [1] and -15.19% in assay [2].

As to `N#CCn1nc2n(CCC(=O)NC3CCCCC3)c(=O)c3ccccc3n2c1=O`, the Inhibition in assay [1] was found to be 8.56%; in assay [2], 0.43%.

Regarding `COc1ccc(CNC(=O)Cn2nc3c(SCc4ccc(Cl)cc4)nccn3c2=O)cc1`, the Inhibition in assay [1] is listed as -6.61%; in assay [2], -12.31%.

Regarding `O=c1c2nn(Cc3c(F)cccc3Cl)c(=O)n2ccn1-c1ccccc1`, the Inhibition is given as -4.83% in assay [1] and 2.37% in assay [2].

In the case of `O=C(Cn1nc2c3c4c(sc3ncn2c1=O)CCCC4)NCc1ccc(F)cc1`, the Inhibition in assay [1] is reported as 8.69%; in assay [2], -4.83%.

In the case of `COc1ccc(NC(=O)Cn2nc3c(SCc4ccc(Cl)cc4)nccn3c2=O)cc1`, the Inhibition is 4.07% in assay [1] and -0.18% in assay [2].

`O=S(=O)(c1ccc2nncn2c1)N(Cc1cccc(F)c1)c1cc(F)cc(F)c1`: the results for the Inhibition in assay [1] and in assay [2] were 0.07% and -4.91%, respectively.

For `Cc1ccc(CNC(=O)Cn2nc3c(Oc4ccccc4C)nccn3c2=O)cc1`, the Inhibition in assay [1] is reported as 5.58%; in assay [2], -1.39%.

For `Cc1cc(F)ccc1NC(=O)Cn1nc2c(SCc3ccc(Cl)cc3)nccn2c1=O`, the Inhibition in assay [1] was 7.28%; in assay [2] it was -4.86%.

These data come from ChEMBL document CHEMBL4513146, “CO-ADD screening of Karazin Kharkiv National University (Ukraine) compounds”.
